Data on 96 molecules can be found in PubChem BioAssay AID795 (NMMLSC, 2007).

In all, about 24,000 compounds went through this assay and about 130 (0.54%) were called active. The sample as a whole holds a higher share of actives than the screen did. Unmarked numbers belong to inactive results.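 How the source made its calls: active means side scatter shift above 30%; inactive means the rest.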

A short description of the assay: inducers of granularity increase in LNCaP cells – cell-based, flow cytometry side scatter, primary screen (AID 795).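 Further: androgen-responsive LNCaP prostate cancer cells in charcoal-stripped serum medium; percent of cells past a gate set so DMSO wells show 10% shift; higher shift means more granular cells and more differentiation.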 The settings on record: LNCaP differentiation, 4 d, at 10 µM, stronger effect = higher value. Background: Flow cytometry measures light scatter and fluorescence of single cells or particles in a stream.
As for `N#CC1=C(N)C(C#N)(C#N)[C@H](c2ccsc2)[C@H]2COCC=C12`, the side scatter shift was 9%.

With `COc1ccc(CCNC(=O)CSc2nnc(CNC(=O)c3cccs3)o2)cc1OC`, the side scatter shift was 10%.

As for `CCOC(=O)Nc1ccccc1N1C(=O)c2ccccc2C1=O`, the side scatter shift is 8%.

For the molecule `COc1ccc(OCc2ccc(-c3nc4ccccc4c(=O)n3N)o2)cc1`, the side scatter shift was 6%.

`CCCC1CC(C)(C(=O)Cn2[nH]c(=O)ccc2=O)OC1=O` (stereo unspecified): the side scatter shift was 1%.

With `Cc1ccsc1C(C(=O)NC1CCCCC1)N(C(=O)Cc1cccs1)C1CC1` (stereo unspecified), the side scatter shift was 9%.

Consider `COc1cccc(NC(=O)Nc2nnc(N3CCCCC3C)s2)c1` (stereo unspecified), for which the side scatter shift is 6%.

For `CCCN1Cc2cccc(C(=O)NCc3ccccc3)c2C1=O`, the side scatter shift is 9%.

As to `CCCC(=O)N1c2ccccc2NC2=C(C(=O)CCC2)C1c1ccc(F)cc1` (stereo unspecified), the side scatter shift was 12%.

Turning to `COc1cccc(NS(=O)(=O)c2ccc3[nH]cc(C(=O)NCCCOC(C)C)c(=O)c3c2)c1`, the side scatter shift was 11%.

As for `CC(C)n1c(NCc2c[nH]c3ccccc23)nc2ccccc21`, the side scatter shift was 14%.

On to `O=C(COC(=O)c1ccccc1C(=O)c1ccccc1)c1ccco1`, for which the side scatter shift is 7%.

As for `COc1ccc(NC(=O)C2CCCN(S(=O)(=O)c3cccc4cccnc34)C2)cc1` (stereo unspecified), the side scatter shift was 6%.

For the molecule `CN(Cc1ccccc1)C(=O)CCNC(=O)Cn1cnc2ccccc2c1=O`, the side scatter shift was 6%.

In the case of `CCC(C)Sc1nnc(-c2c[nH]c3ccccc23)n1CCOC` (stereo unspecified), the side scatter shift was 6%.

For `O=C1Nc2c(Br)cc(Br)cc2C1(O)N1CCOCC1` (stereo unspecified), the side scatter shift is 13%.

Regarding `Cn1c2ccccc2c2c(C(=O)N3CCN(c4ccc(F)cc4)CC3)cn(C3CCCC3)c(=O)c21`, the side scatter shift is 1%.

`O=C(NCc1cccnc1)c1ccc(CS(=O)(=O)c2ccc(Br)cc2)o1`: the side scatter shift was 4%.

For `OCc1nc(CO)n(Cc2ccccc2)n1`, the side scatter shift is 7%.

Regarding `CCCCOC(=O)NCN1C(=O)C2C3C=CC(C3)C2C1=O` (stereo unspecified), the side scatter shift is 11%.

For `c1ccc(CCn2nnnc2CN2CCN(C3CCCC3)CC2)cc1`, the side scatter shift was 14%.

Consider `Cc1c2cn[nH]c(=O)c2c(C)n1Cc1ccc(F)cc1`, for which the side scatter shift was 2%.

Take `COc1ccc(OC)c(N=Cc2c(O)[nH]c3ccccc23)c1`: the side scatter shift is 48% (active).

Take `COc1cccc(C(=O)Nc2c3c(nn2-c2cccc(C)c2C)CS(=O)(=O)C3)c1OC`: the side scatter shift was 8%.

Regarding `CCOC(=O)C1CCCN(C(=O)Cn2ncc3c(=O)oc4ccc(C)cc4c32)C1` (stereo unspecified), the side scatter shift was 5%.

Turning to `Cc1nc2ccc(NC(=O)N3CCC(c4ccccc4)C3)cc2nc1C` (stereo unspecified), the side scatter shift was 11%.

As to `O=C(NCCCN1CCOCC1)c1cc(-c2ccc(Cl)cc2)on1`, the side scatter shift is 8%.

Turning to `O=C(c1ccco1)N1CCN(c2cccc(Cl)c2)CC1`, the side scatter shift was 16%.

Take `CCCN1CCN(CCCNC(=O)CN2C(=O)COc3ccccc32)CC1`: the side scatter shift is 7%.

`Cc1cc(C)nc(SCc2nnc(SCC(=O)Nc3ncc(C)s3)n2Cc2ccco2)n1`: the side scatter shift was 16%.

In the case of `CCOC(=O)c1cccc(NC(=O)CCc2c(C)nc3ncnn3c2C)c1`, the side scatter shift was 4%.

Take `COc1ccccc1C(=O)N1CCNC(=O)C1CC(=O)Nc1ccc(Cl)cc1` (stereo unspecified): the side scatter shift is 7%.

Regarding `O=C(COC(=O)C12CC3CC(CC(C3)C1)C2)NCc1ccco1`, the side scatter shift was 12%.

As to `O=C(NCCN1CCOCC1)c1ccc2c(c1)ncn2C1CCCC1`, the side scatter shift was 8%.

With `C/C(=C(\C#N)C(=O)NCCCN1CCOCC1)N(C)C`, the side scatter shift was 13%.

Regarding `CCN(Cc1ccccc1)C(=O)CSc1nc(C)cc2c1C(=O)OC2`, the side scatter shift is 4%.

For `CCCCN(CC)CCCNC(=O)CS(=O)(=O)Cc1nc(-c2cccc(OC)c2)oc1C`, the side scatter shift is 7%.

Take `Cc1ccccc1N1CC(c2nc3ccccc3[nH]2)CC1=O` (stereo unspecified): the side scatter shift is 6%.

For `CC(=O)Nc1cc2ccc(OC(C)=O)cc2oc1=O`, the side scatter shift was 10%.

Regarding `COc1cc2[nH]c(=O)n(CCC(=O)NC3CCN(Cc4ccccc4)CC3)c(=O)c2cc1OC`, the side scatter shift is 2%.

For the molecule `CCCC(=O)Nc1cccc(-c2cn3ccsc3n2)c1`, the side scatter shift is 3%.

With `CCOC(=O)c1nc(-c2ccc3c(c2)OCO3)[nH]c1C`, the side scatter shift is 7%.

`O=C1N=C(N2CCOCC2)CS1`: the side scatter shift is 16%.

For the molecule `O=C(C1CC1)N1CCN=C1SCc1ccc(Cl)cc1`, the side scatter shift was 11%.

Consider `Cc1ccc(C(c2sc3nc(C)nn3c2O)N2CCN(c3ccccc3)CC2)cc1` (stereo unspecified), for which the side scatter shift is 10%.

With `CCCCc1nccn1CCn1ccnc1CCCC`, the side scatter shift was 7%.

Turning to `Cc1ccc(-c2nc(CS(=O)CC(=O)NC3CCCC3)c(C)o2)cc1` (stereo unspecified), the side scatter shift is 7%.

Regarding `COC(=O)c1[nH]c2ccccc2c1NS(=O)(=O)c1ccc(OC)cc1OC`, the side scatter shift was 10%.

For the molecule `Cc1ccc(N(C(=O)CC2NC(=O)NC2=O)C2(C(=O)NC3CCCC3)CCCCC2)cc1` (stereo unspecified), the side scatter shift is 0%.

Take `O=C(NC1CCCCC1)C1CCCN(S(=O)(=O)c2cccs2)C1` (stereo unspecified): the side scatter shift is 4%.

With `Cc1c(NC(=O)C(C)OC(=O)c2cc3c4ccccc4n(C)c3s2)c(=O)n(-c2ccccc2)n1C` (stereo unspecified), the side scatter shift was 7%.

With `CC1(C)CN=C(N2CCN(c3ncnc4sc5c(c34)CCCC5)CC2)S1`, the side scatter shift was 4%.

With `COc1cc(OC)cc(-c2nc3nc(C)c(CCC(=O)NCc4ccco4)c(C)n3n2)c1`, the side scatter shift was 5%.

Take `CC1=C(C(=O)OC2CCCCC2)C(c2cccnc2)n2ncnc2N1` (stereo unspecified): the side scatter shift was 1%.

Turning to `O=C(Nc1cccnc1)c1noc2c1CCCCC2`, the side scatter shift is 12%.

`COc1ccccc1-n1cnc2cc(NS(=O)(=O)c3ccccc3)ccc21`: the side scatter shift was 11%.

`CCC(C)(C)n1nnnc1C(c1ccccc1OC)N1CCSCC1` (stereo unspecified): the side scatter shift was 10%.

Take `Clc1ccc(Cn2ncc3c(NCc4cccnc4)ncnc32)cc1`: the side scatter shift is 11%.

As to `COc1ccccc1CNC(=O)CCCNS(=O)(=O)c1cccc2nsnc12`, the side scatter shift is 4%.

Regarding `O=C(c1ccc(=O)[nH]c1)N(Cc1ccco1)C1(C(=O)NC2CCCCC2)CCCCC1`, the side scatter shift was 1%.

As for `CC1C=CCC2C(=O)N(c3cccc(C(=O)N4CCCCCC4)c3)C(=O)C12` (stereo unspecified), the side scatter shift was 3%.

For `FC(F)Oc1ccccc1C1CC(c2ccc(Br)s2)Nc2ncnn21` (stereo unspecified), the side scatter shift was 11%.

For `CCN(CC)CCCNC(=O)c1cc(-c2cccc(Cl)c2)on1`, the side scatter shift was 33% (active).

On to `CCOC(=O)Cn1c(N)c(C(=O)OC)sc1=S`, for which the side scatter shift is 0%.

Consider `CC1CCc2c(sc3c2C2=NS(=O)(=O)CCN2C=N3)C1` (stereo unspecified), for which the side scatter shift is 12%.

In the case of `CC(CCc1ccccc1)NC(=O)c1ccc(Br)o1` (stereo unspecified), the side scatter shift is 5%.

As for `CCOC(=O)N1CCC(Nc2c(NCCN3CCN(c4cccc(Cl)c4)CC3)c(=O)c2=O)CC1`, the side scatter shift was 16%.

For `CC(C)Nc1nc(N(c2ccccc2)c2ccccc2)nc(-n2ccnc2)n1`, the side scatter shift is 10%.

Take `Cc1ccc2nc3n(c(=O)c2c1)CCC3`: the side scatter shift was 8%.

On to `O=C(NC(=O)c1ccc(Cl)c(Cl)c1)OC1CCS(=O)(=O)C1` (stereo unspecified), for which the side scatter shift was 6%.

Turning to `CCOC(=O)c1ccc(NC(=O)Cn2nnc(-c3ccc(C)cc3)n2)cc1`, the side scatter shift is 12%.

In the case of `CCOC(=O)C1(c2ccccc2)NC(c2ccc(N(C)C)cc2)C2C(=O)N(C)C(=O)C21` (stereo unspecified), the side scatter shift is 11%.

Turning to `Cc1cccn2c(=O)c3cc(C#N)c(=O)n(CCCN4CCOCC4)c3nc12`, the side scatter shift is 4%.

Turning to `COCCN(CC(=O)Nc1ccccc1C)S(=O)(=O)c1ccc(S(=O)(=O)N2CCCC2)cc1`, the side scatter shift was 3%.

As for `CCCN1CCN(C(=O)Cn2ncc3ccccc32)CC1`, the side scatter shift was 6%.

For `CC1(C)CC(O)C(CCC(O)c2ccccc2)C(C)(C)N1` (stereo unspecified), the side scatter shift was 5%.

Take `Cn1c(=O)cc(SCC(=O)N2CCCC2)c2cc(Cl)ccc21`: the side scatter shift is 9%.

As for `O=C(Cn1c(=O)n(Cc2ccco2)c(=O)c2ccccc21)NCC1CCCO1` (stereo unspecified), the side scatter shift was 3%.

`Nc1ccc(-n2nncc2-c2ccco2)cc1`: the side scatter shift was 2%.

For `COc1ccc(C2C3=C(OC(C)=O)c4ccccc4C3=Nc3c2c(=O)n(C)c(=O)n3C)cc1` (stereo unspecified), the side scatter shift was 13%.

For the molecule `CCn1c(=O)cc(SCC(=O)NCc2ccc3c(c2)OCO3)c2ccccc21`, the side scatter shift is 20%.

Take `CCOC(=O)N1CCC(NC(=O)c2cnn3ccccc23)CC1`: the side scatter shift is 2%.

Take `COc1ccc(N=Cc2c(O)[nH]c3ccccc23)cc1OC`: the side scatter shift was 15%.

As for `CC1=NCCN1S(=O)(=O)c1ccc(Br)c(C)c1`, the side scatter shift is 16%.

On to `Cc1cccc(C2c3c(n(C)c(=O)n(C)c3=O)N=C3c4ccccc4C(=O)C32)c1` (stereo unspecified), for which the side scatter shift is 36% (active).

`CCOc1c(OC)cc(C2C(C#N)=C(N)Oc3n[nH]c(-c4ccncc4)c32)cc1OC` (stereo unspecified): the side scatter shift was 4%.

Take `COc1ccc(Cc2nnc(NC(=O)Cc3cccs3)s2)cc1`: the side scatter shift was 23%.

For the molecule `CCOc1ccccc1NC(=O)c1cc(S(=O)(=O)N2CCC3(CC2)OCCO3)ccc1F`, the side scatter shift was 7%.

For the molecule `CC(=O)c1c(N)n(C)c(=O)n(C)c1=O`, the side scatter shift is 0%.

Turning to `CCn1c(=O)cc(OCC(=O)NCCCN2CCN(c3cccc(Cl)c3)CC2)c2ccccc21`, the side scatter shift was 27%.

Regarding `CCOC(=O)N1CCC(NC(=O)Cc2cn(C)c3ccccc23)CC1`, the side scatter shift was 8%.

Turning to `Cc1ccc(N2CCN(c3ccc(C)cc3)C2c2ccccn2)cc1`, the side scatter shift is 16%.

`Cc1noc(C)c1S(=O)(=O)N1CCCC(C(=O)Nc2nccs2)C1` (stereo unspecified): the side scatter shift is 13%.

For `Cn1c(=O)cc(OCCCC(=O)N2CCN(Cc3ccc4c(c3)OCO4)CC2)c2ccccc21`, the side scatter shift is 12%.

For the molecule `CCOC(=O)C1CCN(C(=O)CSc2cc(=O)n(C)c3ccccc23)CC1`, the side scatter shift is 8%.

For the molecule `O=S(=O)(Nc1ccccn1)c1ccc(Oc2ccccc2)cc1`, the side scatter shift is 13%.
